Test results reported in PubChem BioAssay AID651994 (Sanford-Burnham Center for Chemical Genomics, 2013).
Screen size: about 2,500 compounds; about 790 (32%) were called active.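 Rule for the calls: active = mean cytotoxicity at 5 µM above about 25% (limit read from the data); inactive = the rest.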 The entries come from a sample that favours actives as a whole.

Assay: cell viability loss, Sufu-null reporter line – ATP luminescence, single concentration, cytotoxicity control for Gli-SUFU antagonist project, confirmation (AID 651994);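 note: cells exposed to compound overnight for roughly 16 to 18 hours; plate controls were DMSO wells with cells for no effect and medium without cells for full effect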
Conditions: Sufu-KO-LIGHT cells cytotoxicity, at 5 µM, hits give high values

| Compound | cytotoxicity |
| --- | --- |
| CCOc1cccc(=NC2CCCCC2)c2c(C)[nH]c(C)c12 | 32.3% (active) |
